Screens from PubChem BioAssay.
Shown are actives, neighbours in structure and some others; about 4.6% of the full set was active somewhere.
TRHR PAM = qHTS for Small Molecule Agonists and Allosteric Enhancers of Human TRH Receptor: Primary Screen for Enhancers. Thyrotropin-releasing hormone receptor (Homo sapiens), P34981. TRHR cells, fluo-8 calcium fluorescence, EC20 TRH enhancement. enhancement, % at 2 µM. hit rate 0.66% among 360,000. AID 493056, 2011; in the data active = enhancement above about 30%
Target sequence (P34981 whole entry, looked up): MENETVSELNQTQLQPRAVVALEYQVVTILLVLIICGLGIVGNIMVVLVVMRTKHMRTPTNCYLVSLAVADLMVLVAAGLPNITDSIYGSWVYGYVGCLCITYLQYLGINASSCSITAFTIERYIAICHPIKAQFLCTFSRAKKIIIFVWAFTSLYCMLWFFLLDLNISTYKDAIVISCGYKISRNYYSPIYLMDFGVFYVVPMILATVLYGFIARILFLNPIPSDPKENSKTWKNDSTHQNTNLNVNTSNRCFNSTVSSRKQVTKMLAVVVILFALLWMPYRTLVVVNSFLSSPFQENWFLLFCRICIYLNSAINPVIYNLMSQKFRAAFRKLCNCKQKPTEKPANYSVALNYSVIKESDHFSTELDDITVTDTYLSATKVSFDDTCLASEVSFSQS
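Enhancer read-out: after compound pinning and an initial kinetic agonist-mode read, an EC20 of TRH (10 nM final) was injected and fluo-8 calcium signal (Ex 480/Em 530) followed at 1 s/cycle for 100 cycles in TRHR-expressing cells.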
D1 potentiator = Potentiators of Human D1 Dopamine Receptor: qHTS. HEK293 TREx D1 cells, calcium flux, dopamine EC20 potentiation. potentiation, % at 10 µM. hit rate 0.036% among 360,000. AID 504651, 2011; in the data active = potentiation above about 30%
D1 antagonist = Antagonist of Human D 1 Dopamine Receptor: qHTS. D(1A) dopamine receptor (Homo sapiens), P21728. HEK293 TREx D1 cells, calcium flux, dopamine EC80; stronger effect = lower value. activity change, negative = inhibition, % at 10 µM. hit rate 3.2% among 360,000; in the data active = activity change below about -30%
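HEK293 T-REx cells expressing inducible, force-coupled D1 receptor; no-wash Ca dye, 30–90 min RT. Cmpd → 180 s read at 1 Hz → EC80 DA → 180 s read.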
D1 agonist = Allosteric Agonists of the Human D1 Dopamine Receptor: qHTS; D(1A) dopamine receptor (Homo sapiens), P21728; HEK293 T-REx D1 cells, calcium flux, agonist mode; activation, % at 2 µM; hit rate 1% among 360,000; AID 504660, 2011
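Tetracycline-induced HEK293 TREx D1 cells, force-coupled to calcium signalling, were dye-loaded with a no-wash calcium kit. Compound was pin-added after a 10 s baseline. Fluorescence was read kinetically at 1 cycle/s for 180 s, with calcium rises flagged as agonism.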
TRHR ag = qHTS for Small Molecule Agonists and Allosteric Enhancers of Human TRH Receptor: Primary Screen for Agonists. Thyrotropin-releasing hormone receptor (Homo sapiens), P34981. TRHR cells, calcium flux fluo-8, FDSS agonist mode. activation, % at 2 µM. hit rate 0.18% among 360,000. AID 493084, 2011
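Agonist-mode FDSS calcium read (Ex 480/Em 530, 1 s cycles) in 1536-well TRHR cells with fluo-8 dye, after 10-cycle baseline and 23 nL compound addition; TRH at EC20 (10 nM final) added afterwards for the enhancer phase.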
A number is an active result; – = inactive. Rule as the data show it, unless noted: active = activation above about 30%; inactive = the rest.

SMILES	TRHR PAM	D1 potentiator	D1 antagonist	D1 agonist	TRHR ag
CC(=O)c1ccc(S(=O)(=O)NC2CC(=O)N(c3ccc(C)c(C)c3)C2)cc1 (stereo unspecified)	–	–	-31	–	–
CSc1ccc(C2CC(=O)Oc3c2c(=O)n(C)c2ccccc32)cc1 (stereo unspecified)	–	–	–	–	–
Cc1ccc(-c2csc(=Nc3ccccc3)n2Cc2ccc3c(c2)OCO3)cc1	–	–	–	–	–
CCOc1cccc(-c2c(C(=O)N/N=C/c3cccs3)nnn2-c2nonc2N)c1	–	–	–	30	–
Cc1ccc(C)c(NC(=O)Cn2nc(-c3ccccc3)nc2-c2ccccc2)c1	–	–	-33.2	–	–
Cc1cc2c(s1)c1cnn(Cc3ccc(S(C)(=O)=O)cc3)c(=O)c1n2C	–	–	–	–	–
CN(C(=O)CC1C(=O)NCCN1Cc1ccc(F)cc1)C1CCOCC1 (stereo unspecified)	–	–	–	–	–
CC/C(=N\Nc1ccc([N+](=O)[O-])cc1)c1ccccc1	–	–	-34	–	–
CCc1cccc(C)c1NC(=O)c1cn2c3c(ccc(Cl)c3c1=O)OC(C)C2 (stereo unspecified)	–	–	–	–	–
Cc1ccc(S(=O)(=O)N/N=C/c2ccc(OC3CSC3)cc2)cc1	–	–	–	61	–
COc1cnc(-c2ccccc2)nc1OC	–	–	–	–	–
CC(C)CN1CN(Cc2ccccc2)CNC1=S	–	–	-31	–	–
CC(C)(C)c1ccc(-c2nnc(NC(=O)c3ccccc3)s2)cc1	–	–	–	–	–
Cc1ccc(N(Cc2cccs2)C(=O)COc2ccccc2[N+](=O)[O-])cc1	–	–	–	–	–
COc1ccc(C2CC(c3ccc4ccccc4c3)=NN2C(=O)CNC2CCCCC2)cc1 (stereo unspecified)	–	–	–	32	–
O=C(NCc1nc(-c2ccc(C(F)(F)F)cc2)no1)c1cccs1	–	–	-34	–	–
Cc1noc(C)c1C(=O)Nc1nc(-c2ccc([N+](=O)[O-])cc2)cs1	–	–	-51	–	–
O=C(CCn1c(=O)oc2ccccc21)Nc1ccc2c(c1)OCCO2	–	–	-38.2	–	–
Cc1ccc(Nc2c3c(nc4nncn24)CCC3)cc1C	–	–	–	–	–
CCOc1ccc(S(=O)(=O)Nc2ccc(C(=O)N3CCCC3)cc2)cc1	–	–	–	–	–
Cc1ccc(-n2nc3c(N4CCC(C(=O)NC5CCCCC5)CC4)nnc(C)c3c2C)cc1	–	–	–	–	–
CCC(=O)N1c2ccccc2C(C)(c2ccccc2)CC1(C)C (stereo unspecified)	–	–	–	–	–
COc1cccc(CSc2nc3n(n2)C(CC(C)C)C(C(=O)Nc2ccccc2OC)=C(C)N3)c1 (stereo unspecified)	–	–	–	–	–
CCOc1cc(C#N)c(NC(=O)c2cccc(S(=O)(=O)N3CCOCC3)c2)cc1OCC	–	–	–	–	–
O=C(NCc1ccccc1)c1nc(S(=O)(=O)Cc2ccc(F)cc2)ncc1Cl	–	–	-46	–	–
SMILES	TRHR PAM	D1 potentiator	D1 antagonist	D1 agonist	TRHR ag
COc1ccc(N2CCN(C(=O)c3cc4c(=O)n(Cc5cccs5)ccc4nc3C)CC2)cc1	–	–	–	–	–
CCc1ccccc1NC(=O)CSc1ncc2c(n1)-c1ccccc1N(Cc1ccc(C)cc1)S2(=O)=O	–	–	-37	–	–
O=[N+]([O-])c1ccc(NCc2ccccc2)nc1	–	–	-35	–	–
O=C(NC1CCCCC1)N(Cc1nc2ccccc2c(=O)[nH]1)C1CCCC1	–	–	-64.2	–	–
COc1ccccc1Nc1nn2c(=O)c3ccc(C(=O)NC(C)c4ccccc4)cc3nc2s1 (stereo unspecified)	–	–	–	–	–
O=C(COC(=O)Cc1ccc(S(=O)(=O)N2CCOCC2)s1)NCc1ccccc1	–	–	-48.3	–	–
CC1CCN(C(=O)COc2cccc3c2CCN(C)C3=O)CC1	–	–	-32	–	–
O=C(c1ccc(CS(=O)Cc2ccccc2Cl)o1)N1CCN(c2cccc(Cl)c2)CC1 (stereo unspecified)	–	–	-45.0	–	–
O=c1c2ccccc2sn1-c1cc(S(=O)(=O)N2CCOCC2)ccc1N1CCCC1	–	–	–	90	–
COc1ccc(NC(=S)NCc2ccccc2Cl)c(OC)c1	–	–	-33	–	–
Cc1ccc(CNC(=O)CCCCCn2c(=O)c3sccc3n(CC(=O)C(C)(C)C)c2=O)cc1	–	–	–	–	–
O=C(COC(=O)CCCOc1ccc(Cl)cc1Cl)NCc1ccccc1	–	–	-37	–	–
COCCN(Cc1cn(C)nc1-c1ccc(Oc2ccccc2)cc1)C(C)C	–	–	–	–	–
Cc1cc2c(s1)c1cnn(Cc3c(F)ccc(Cl)c3F)c(=O)c1n2C	–	–	–	–	–
CCN1CCN(C(c2ccc(F)cc2)c2c(O)cc(C)n(CCOC)c2=O)CC1 (stereo unspecified)	–	–	–	–	–
CCOC(=O)c1scc(-c2ccccc2)c1S(=O)(=O)N1CCN(c2ccc(Cl)cc2)CC1	–	–	–	–	–
CCOc1ccc(-c2cc(-c3nc(-c4ccc(C)cc4)no3)[nH]n2)cc1	–	–	–	–	–
COc1cc(OC)cc(C(=O)NC2CC3CCC(C2)N3C)c1 (stereo unspecified)	–	–	-54.4	–	–
COc1cccc(-n2c(SCC#N)nnc2-c2cnccn2)c1	–	–	–	–	–
CCCCN(Cc1cccs1)S(=O)(=O)c1cc(-c2cc(C)no2)ccc1C	–	–	–	–	–
N#C/C(=C\c1ccccn1)c1nc2ccccc2s1	–	–	–	148	45
CCCCCc1cc(=O)oc2c(C(CCN3CCCC3)c3cc(OC)c(OC)c(OC)c3)c(OC)cc(OC)c12 (stereo unspecified)	–	–	-33.6	37.1	–
Cc1ccccc1Cn1cc(CCC(=O)NC(C)c2ccccc2)c2ccccc21 (stereo unspecified)	–	–	–	–	–
N#Cc1ccccc1NC(=O)CSc1nc(-c2ccccc2)cc(C(F)(F)F)c1C#N	–	–	–	133	42
COc1cccc(NC(=O)CCc2ccccc2)c1	–	–	-44	–	–
COc1ccc(NC(=O)Cn2c(=O)n(C(C)C)c(=O)c3oc4ccccc4c32)cc1Cl	–	–	–	–	–
Cc1cc(C)n(-c2ccc(C(=O)Nc3cccc(S(=O)(=O)N(C)C)c3)cc2)n1	–	–	–	–	–
COCc1cc(C)nc(OCC(=O)N/N=C/c2ccc(C)cc2)c1C#N	–	–	-57	–	–
